Hits are enriched below; roughly 0.4% of the tested compounds scored in any of these assays.
FMDV RLuc – antivirals against foot and mouth disease virus replicon; FMDV replicon cells, Renilla luciferase signal; 0.32% of 120,000 active; Potency, µM (top dose mostly 57.5 µM), without a hit: top-dose activity change, negative = inhibition, most hits filed as inhibitors; also: nearly all actives have a fitted effect of over 55% in size
FMDV FLuc – shows antiviral activity against foot and mouth disease virus. FMDV antiviral cell assay, firefly luciferase signal. 0.23% of 120,000 active. AID 1745856. Potency, µM (top dose mostly 57.5 µM), inactives show top-dose activity change, negative = inhibition, hits mostly inhibitors; also: nearly all actives have a fitted effect of over 60% in size
* = called active by the depositor; ? = inconclusive; [ ] = remark or other dose. Calls follow the shape of the full dose curve. % is scaled to controls: 0 for no effect and ±100 for the full control effect; potency is read from the fitted curve at half-maximal effect.

SMILES	FMDV RLuc	FMDV FLuc
Cc1ccccc1CN1CCC(C(=O)O)CC1	5%	6%
Cc1cc(NCc2ccccc2Cl)n2cnnc2n1	16µM*	?
COc1ccc(OC)c(/C=N/OCc2c(Cl)cccc2Cl)c1	35%	?
Cc1cccc(NC(=O)Cn2nc(-c3ccccc3)c3c(c2=O)CCCC3)c1C	-3%	6%
Nc1nccnc1C(=O)NCCNc1ncccn1	11%	0%
CCN(CC)C(C)CN1c2ccccc2Sc2ccccc21 (stereo not drawn)	-1%	17%[11.5 µM]
COc1ccc(/C=C(/C#N)c2nc3ccccc3[nH]2)cc1	213%	145%
O=S(=O)(Cc1ccc(F)cc1Cl)c1ccc2ccccc2c1	0%	16%
CC(C)c1cnc2c(c1SCC(=O)c1ccc(Cl)cc1)c(=O)n(C)c(=O)n2C	25µM*	29%
O=C(COc1cccc(Cl)c1)N(Cc1ccco1)c1ccccn1	61%	156%
CCc1c(C)sc2c1CCN(Cc1ccccc1C#N)C2c1ccccc1 (stereo not drawn)	16%	18%
CC(=O)OCc1cnc(C)c2oc(=O)c(-c3nc(-c4ccccc4)no3)cc12	-10%	35%
Cc1nc(N2CCN(Cc3ccc4c(c3)OCO4)CC2)[nH]c(=O)c1Cc1cccc2ccccc12	-4%	1%
Cc1ccc(C)c(N2CCN(C(=O)Cn3c(C)c4cnn(-c5ccccc5)c(=O)c4c3C)CC2)c1	22µM*	25µM*
C(#CCN1CCOCC1)CC(c1ccccc1)c1ccccc1	10%	11%
CC1CCCCC1NC(=S)Nc1cccc2cnccc12 (stereo not drawn)	?	14µM*
CCNC(=O)N1CCN(CCCC(c2ccc(F)cc2)c2ccc(F)cc2)CC1	?	14%[11.5 µM]
COc1ccc(C(C)=O)cc1COc1ccccc1C#N	34%	21%
COc1ccccc1OCCn1cc(C(=O)C(F)(F)F)c2cc(Br)ccc21	-9%	-3%
CC(C)c1ccc(NC(=O)c2ccc3c(c2)CCN3S(=O)(=O)c2ccccc2)cc1	17%	-16%
CCOC(=O)c1ccc(NC(=O)c2cnn3c(=O)c4c(n(CC)c23)CCN(Cc2ccc(OC)cc2)C4)cc1	8%	-15%
CCOC(=O)c1ccc(Oc2c(C(F)(F)F)oc3cc(O)ccc3c2=O)cc1	25µM*	?
CCn1cc(C(=O)Cn2c(C)nc3ccccc32)c2ccccc21	8.9µM*	?
CC(C)Sc1nc2c(c(=O)n(C)c(=O)n2C)n1Cc1ccccc1	-10%	-6%
O=C(OCc1cc(-c2ccccc2)no1)c1cc(Cl)c[nH]1	12%	37%
SMILES	FMDV RLuc	FMDV FLuc
Cc1ccc2nc(/C(C#N)=C\C3CC4C=CC3C4)[nH]c2c1 (stereo not drawn)	?	0%
COc1ccc(-c2c(C(F)(F)F)oc3cc(OS(C)(=O)=O)ccc3c2=O)cc1OC	?	3.5µM*
Fc1ccc(COc2cccc(CNCC3CCNCC3)c2)cc1	32µM*	?
CCN1CCN(c2oc(-c3ccc(F)cc3)nc2C#N)CC1	3%	22%
Cc1ccc(C(=O)NCc2ccc(N3CCCC3)nc2)cc1F	-4%	12%
CC(C)C(C)(C#N)NC(=O)COc1ccccc1C(F)(F)F (stereo not drawn)	-3%	6%
O=C(Nc1nc(C23CC4CC(CC(C4)C2)C3)cs1)c1ccc(=O)[nH]c1	-9%	10%
COc1ccc(-c2nc3cc(NC(=O)c4ccc(C)cc4)ccc3o2)cc1OC	-14%	0%
N#CCOc1ccc2ccccc2c1	1%	13µM*
Cc1ccc(C)c(C(=O)N2CC=C(c3c[nH]c4ccccc34)CC2)c1	1%	15%
Cc1nc2cc(-c3cccc(F)c3)nn2c(C)c1CCC(=O)Nc1ccc(F)c(Cl)c1	-2%	2.2µM*
Cc1ccc(-n2c(/C=C\c3ccc(F)c(F)c3)nc3ccccc3c2=O)c(C)c1	3.5µM*	7.9µM*
O=C(Nc1cccc(-c2nc3ccccc3o2)c1)c1ccc2c(c1)OCO2	6%	35%
O=C(/C=C/c1ccc(-c2ccccc2)s1)N(Cc1ccco1)C1CC1	114%	82%
Oc1c(Br)cc(Cl)cc1Cc1cc(Cl)cc(Br)c1O	3.5µM*	?
Cc1ccc(CCNC(=O)C(C)n2nc(C)c3c(C)n(-c4ccc(C)cc4)nc3c2=O)cc1 (stereo not drawn)	13µM*	?
Cc1nc2c3ccccc3nn2c(C)c1CCC(=O)Nc1cccc(F)c1	-16%	-6%
O=C(Nc1ccc(C23CC4CC(CC(C4)C2)C3)cc1)c1ccccc1Cl	7%	-10%
OC(CNCc1ccc2ccccc2c1)c1ccccc1 (stereo not drawn)	16%	0%
CC(C)(C)c1ccc(N=Cc2cccs2)cc1	4%	4%
O=C(NC1CCCCC1C(F)(F)F)c1ccc2ncsc2c1 (stereo not drawn)	144%	8.9µM*
COCC(O)CNC(=O)c1cc(-c2ccc(OC)cc2)nc2ccccc12 (stereo not drawn)	16%	48%
COc1ccc(C(C)=O)cc1CC(=O)Nc1cc(S(C)(=O)=O)ccc1C	-7%	-12%
COCCn1c2c(c(=O)[nH]c1=O)C(c1ccccc1Cl)C1=C(N2)c2ccccc2C1=O (stereo not drawn)	141%	101%
COc1ccc(F)cc1C(=O)/C=C/c1cccc(C#N)c1	?	3.5µM*
